Laboratory results published in PubChem BioAssay (NCI).
About 79,000 compounds went through this panel and 15% of them were active in at least one assay; those are over-represented in the sample as a whole. A number with no mark means an inactive call. Calls of active or inactive are those of the source. Rule as the data show it: active = growth inhibition above about 70%; inactive = the rest.

Tests used:
[1] = NCI Yeast Anticancer Drug Screen. Data for the rad50 strain (AID 155);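 also: 0% = growth of vehicle-only cultures of the same strain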; details: S. cerevisiae rad50 strain growth inhibition, stronger effect = higher value
Summary of the method: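 A DNA repair-deficient yeast mutant serves as the test organism; compound-induced growth inhibition is calculated against vehicle-treated cells.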

[2] = NCI Yeast Anticancer Drug Screen. Data for the mec2-1 strain (AID 157); details: S. cerevisiae mec2-1 strain, stronger effect = higher value
Summary of the method: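 Each compound was tested on mec2-1 yeast, a strain altered in DNA damage repair or cell cycle control. Growth inhibition is reported relative to vehicle.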

[3] = NCI Yeast Anticancer Drug Screen. Data for the sgs1 mgt1 strain (AID 161);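 also: 0% = growth of cultures given vehicle only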; details: S. cerevisiae sgs1 mgt1 strain, stronger effect = higher value
Summary of the method: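 Test agents were incubated with a DNA-repair-mutant yeast strain. Growth was then read and compared against vehicle-treated controls.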

[4] = NCI Yeast Anticancer Drug Screen. Data for the cln2 rad14 strain (AID 165);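 also: 0% = growth equal to vehicle treated cultures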; details: S. cerevisiae cln2 rad14 strain, stronger effect = higher value
Summary of the method: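 Test compounds were added to cln2 rad14 yeast cultures; inhibition of growth was then determined by comparison with vehicle treatment.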

[5] = NCI Yeast Anticancer Drug Screen. Data for the bub3 strain (AID 167); details: S. cerevisiae bub3 mutant strain, stronger effect = higher value
Summary of the method: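 Inhibition values come from growth of compound-treated mutant yeast normalised to vehicle-treated controls.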

[6] = NCI Yeast Anticancer Drug Screen. Data for the mlh1 rad18 strain (AID 175); details: S. cerevisiae mlh1 rad18 strain growth inhibition, stronger effect = higher value
Summary of the method: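 Inhibition values reflect reduced growth of mutant yeast versus vehicle-treated controls following compound exposure; the mutations affect DNA damage repair.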

[7] = at 5.0 µM (retest, dose inferred, filed as 0.5)
[8] = at 50.0 µM (retest, dose inferred, filed as 5.0)

| SMILES | growth inhibition [1, 7] | growth inhibition [1, 8] | growth inhibition ([1]; at 50.0 µM) | growth inhibition [2, 7] | growth inhibition [2, 8] | growth inhibition ([2]; at 50.0 µM) | growth inhibition [3, 7] | growth inhibition [3, 8] | growth inhibition ([3]; at 50.0 µM) | growth inhibition [4, 7] | growth inhibition [4, 8] | growth inhibition ([4]; at 50.0 µM) | growth inhibition [5, 7] | growth inhibition [5, 8] | growth inhibition ([5]; at 50.0 µM) | growth inhibition [6, 7] | growth inhibition [6, 8] | growth inhibition ([6]; at 50.0 µM) |
| --- | --- | --- | --- | --- | --- | --- | --- | --- | --- | --- | --- | --- | --- | --- | --- | --- | --- | --- |
| CC(=O)Oc1c([N+](=O)[O-])cc(-c2ccccc2)cc1[N+](=O)[O-] | 18% | 99% (active) | 78.2% (active) | 20% | 100% (active) | 56.1% | 21% | 99% (active) | 66.3% | 9% | 99% (active) | 47.5% | 21% | 99% (active) | 62.1% | 6% | 99% (active) | 84.6% (active) |
| CC1(C)OC2C(COC(c3ccccc3)(c3ccccc3)c3ccccc3)OC(n3ccc(=O)[nH]c3=O)C2O1 (configuration not stated) | 57% | 92% (active) | 75.9% (active) | 35% | 96% (active) | 53.6% | 43% | 56% | 75.3% (active) | 28% | 75% (active) | 52.1% | 42% | 94% (active) | 72.6% (active) | 52% | 95% (active) | 70.5% (active) |
| CCCCCCCCCCCC[N+](C)(C)C (tested in a mixture with another compound) | -7% | 99% (active) | 67.9% | 5% | 99% (active) | 93.8% (active) | -4% | 98% (active) | 49.2% | 5% | 98% (active) | 10.6% | 20% | 99% (active) | 88.5% (active) | 0% | 98% (active) | 64% |
| N#CS/C(C(Cl)=C(Cl)Cl)=C(/Cl)[N+](=O)[O-] | 99% (active) | 100% (active) | 88.8% (active) | 99% (active) | 100% (active) | 92% (active) | 99% (active) | 99% (active) | 85.9% (active) | 99% (active) | 99% (active) | 89.5% (active) | 99% (active) | 100% (active) | 90% (active) | 99% (active) | 99% (active) | 84% (active) |
| CCN(CC)CCNc1ccc2nnn3c4ccccc4c(=O)c1c23 | -2% | 63% | 30.8% | -31% | 21% | 17.7% | 0% | -4% | 9.3% | -1% | 39% | 21.1% | -10% | 19% | 10.2% | -1% | -3% | 81.2% (active) |
| CC#CCCCCOC(=O)c1cc([N+](=O)[O-])cc([N+](=O)[O-])c1 | 97% (active) | 99% (active) | 99.5% (active) | 99% (active) | 100% (active) | 99.6% (active) | 98% (active) | 99% (active) | 99.6% (active) | 90% (active) | 99% (active) | 99.4% (active) | 98% (active) | 99% (active) | 99.7% (active) | 98% (active) | 99% (active) | 99.4% (active) |
| COc1ccc2c(c1)[n+]([O-])c(-c1ccc(Cl)c(Cl)c1)c(N)[n+]2[O-] | 23% | 98% (active) | 99.5% (active) | 26% | 99% (active) | 99.5% (active) | 29% | 99% (active) | 99.7% (active) | 38% | 98% (active) | 99.3% (active) | 76% (active) | 99% (active) | 99.6% (active) | 71% (active) | 99% (active) | 99.4% (active) |
| CN(C)CCCNc1cc(/C=C/c2ccc([N+](=O)[O-])cc2)nc2ccccc12 | -6% | 70% (active) | 80.8% (active) | -3% | 38% | 68.5% | -2% | 60% | 86.3% (active) | -4% | 64% | 39.1% | -6% | 45% | 60.9% | -3% | 56% | 91.1% (active) |
| COCC(O)Cn1cc([N+](=O)[O-])nc1C (configuration not stated) | 4% | -1% | 2.7% | 1% | -3% | -5.25% | -1% | 2% | -4.8% | 0% | -2% | 9.45% | -4% | -4% | 19.2% | 6% | 4% | 9.4% |
| CC1CC(=O)OC(C(=O)c2ccccc2)N1c1ccc(C(F)(F)F)cc1N (configuration not stated) | 4% | 30% | 81.6% (active) | 11% | 11% | 65% | 8% | 38% | 59.4% | 0% | 2% | 56.4% | 2% | 10% | 32.2% | 3% | 27% | 88.4% (active) |
| CN(C)c1ccc(N=Nc2ccc(/C=C3\CCOC3=O)cc2)cc1 | -4% | 4% | -3.65% | -5% | -1% | 19.4% | -6% | -6% | -0.65% | -3% | 4% | 37.2% | -3% | 7% | -2.45% | -1% | 3% | 12.4% |
| Cc1c(-c2ccccc2)ccnc1/C=N/NS(=O)(=O)c1ccccc1 | 0% | -4% | 42% | -1% | 15% | 22.9% | 4% | 38% | 82% (active) | -3% | -6% | 35.3% | -8% | -3% | 39.1% | -3% | 28% | 52.2% |
| O=C1C(c2ccc([N+](=O)[O-])cc2)=C(Cl)C(=O)c2c(O)cccc21 | -30% | -22% | 71.2% (active) | -3% | -9% | 45.1% | 0% | -19% | 27.8% | 8% | 0% | 1% | 3% | -37% | 69.2% | -14% | 0% | 45.4% |
| Cc1cc(N(CCOS(C)(=O)=O)CCOS(C)(=O)=O)ccc1C=Nc1cccc(Cl)c1 | 10% | 80% (active) | 90.3% (active) | 44% | 56% | 51.5% | 4% | 61% | 70.8% (active) | -3% | 57% | 13.1% | 0% | 15% | 29.7% | 24% | 92% (active) | 96.2% (active) |
| CC(CCN)(CCN)[N+](=O)[O-] | 16% | 18% | 8.3% | -1% | -27% | 15.8% | -4% | 27% | -13.6% | -25% | -2% | 46.3% | -5% | -1% | 6.9% | 4% | 9% | 15.4% |
| Clc1ccc(C2SCc3nc4ccccc4n32)c(Cl)c1 (configuration not stated) | -7% | 96% (active) | 99% (active) | -6% | 97% (active) | 99.1% (active) | 4% | 95% (active) | 99.2% (active) | -17% | 98% (active) | 97.9% (active) | 9% | 96% (active) | 98.7% (active) | -10% | 94% (active) | 71.9% (active) |
| Cn1c2c(c3ccccc31)CCN(CCCN1CCN(c3cccc(Cl)c3)CC1)C2=O | 32% | 32% | 79.2% (active) | 7% | 7% | 54.1% | 22% | 22% | 78.7% (active) | 11% | 11% | 73.8% (active) | 2% | 2% | 80% (active) | 25% | 25% | 71% (active) |
| O=C1/C(=C/c2ccc(Cl)cc2)CSC/C1=C\c1ccc(Cl)cc1 | 23% | 37% | 2.35% | 12% | 37% | 4% | 19% | 53% | 9.35% | 18% | 34% | -2.2% | 25% | 62% | 5.55% | 16% | 42% | -9.1% |
| COc1ccc(C23OCCN2C(=O)c2ccccc23)cc1 (configuration not stated) | 4% | -3% | 97% (active) | -15% | -6% | 97.1% (active) | -4% | 2% | 97.5% (active) | -4% | -2% | 92.7% (active) | -31% | -2% | 96.3% (active) | -10% | -2% | 97.9% (active) |
